Results as given in article PMC12136788.
Substitutions are numbered along the chain they refer to. Whole data set: some 5,800 sequences, median “enrichment r” near 0.54, cut for the highest 2% near 16. Only a selection was taken, and the highest values are over-represented in it overall.

B1: chr22:41636480:41636706:+|CDS|ENSG00000196419|unk|FALSE|unique (ssRNA)
RNA: GGGAGUUCUACAGUCCGACGAUCAUGGGCCACGGAUCUGACUACUCACUCAGUGAAGUGCUGUGGGUCUGUGCCAACCUCUUUAGUGAUGUCCAAUUCAAGAUGAGUCAUAAGAGGAUCAUGCUGUUCACCAAUGAAGACAACCAACAGAGGAUUGAGCAUCA
B2: chr1:223774945:223775046:+|3pUTR|ENSG00000162909|msi1|total|mutant (ssRNA)
RNA: GGGAGUUCUACAGUCCGACGAUCAAAUACACUUUGUAUCUGGACCUCAAAAUUAUGGGAACAUUUACUUAAACGGAUGAUCACCGCUGAAAAUAAUGAUACUGUCAAUUUGAGACCGCAGAAGUUUCACACAUCAAAGUAAAACAACAGAGGAUUGAGCAUCA
B3: chr2:108783740:108783841:+|CDS_3pUTR|ENSG00000153201|msi1_unk|FALSE|overlapping (ssRNA)
RNA: GGGAGUUCUACAGUCCGACGAUCCAAUAAUUCUCAAUUUGUUAUAACACUGAAGAAAGCAGAACAUUUGGACUUUAAGCAUGUAGUAUUUGGGUUUGUUAAGGAUGGCAUGGAUACUGUGAAAAAGAUUGAAUCAUUUGGUUCCAACAGAGGAUUGAGCAUCA
B4: chr16:61647241:61654101:-|three_prime_utr|ENSG00000150394|control|control|control (ssRNA)
RNA: GGGAGUUCUACAGUCCGACGAUCAAAGAAACUUGACAGUGGAUUAUAAAUAAAUCACUGGAACUGAGCAUUCUGUAAUAUUCUAGGGUCACUCCCCUUAGAUACAACCAAUGUGGCUAUUUGUUUUAGAGGCAAGUUUAGCACCAACAGAGGAUUGAGCAUCA
B5: chr1:62864655:62864756:+|3pUTR|ENSG00000125703|unk|FALSE|unique (ssRNA)
RNA: GGGAGUUCUACAGUCCGACGAUCUUUGUUAACUGUGAUAUGCAUACACUUAUAUAAGCAGAAUUAUGAGUUAAAGUAAUACUUAGCAAUAUGAUUUUAUAAUGGCUCCUCAUUAUGCUUGCUGUUGAACCUUUUAUGAGGAGUCAACAGAGGAUUGAGCAUCA
B6: ENSG00000070961:be:win_6051|3pUTR|ENSG00000070961|bound_else_gene|NA|bound_elsewhere_windowed (ssRNA)
RNA: GGGAGUUCUACAGUCCGACGAUCCAGAAAUUUCCAGAGCAUUAUGUAGGUAGAAAAAAAUGCAAGCAAGCUGUUAAAGAUCUUGGAUCCCAUUAUAUAGUAUGUAUAGCUGAAAUCUGUAAUUCAAUCACUUUUUCUCUUUUACAACAGAGGAUUGAGCAUCA
B7: chr8:74853834:74853946:+|3pUTR|ENSG00000137558|unk|FALSE|unique (ssRNA)
RNA: GGGAGUUCUACAGUCCGACGAUCAAGUGCUUUUUUUUUUCUGAAUUAAUUAGGUAUUGGUAAAAUAUAUUUUUAAAUUUAGUUAGCUUUAUAAACACAAUUAGAAUUACAAUUAAUUAACAGAGGUAUAAUUGUCUCACUUUCCAACAGAGGAUUGAGCAUCA
B8: chr3:97755980:97756081:+|3pUTR|ENSG00000080224|unk|FALSE|unique (ssRNA)
RNA: GGGAGUUCUACAGUCCGACGAUCUAAUUAAAAAUCUCUUUCCUACCUUUAGUAAUUUGUAGGAUGAACUGUAUGCAUUUAGAUAGAAAUUGCUUUUGUUAAAUUUACAUUUAAACACAUCUUCAUUCACUUAGAGAAGCCAUACAACAGAGGAUUGAGCAUCA
B9: chr8:42175503:42175666:-|3pUTR|ENSG00000104368|msi1|FALSE|unique (ssRNA)
RNA: GGGAGUUCUACAGUCCGACGAUCAUGAAAGCAUGUCUCAAUAGUAAAAGAUAACAAGAUCUUUCAGGAAAGACGGAUUGCAUUAGAAAUAGACAGUAUAUUUAUAGUCACAAGAGCCCAGCAGGGCCUCAAAGUUGGGGCAGGCAACAGAGGAUUGAGCAUCA
B10: chr6:145382534:145384023:-|three_prime_utr|ENSG00000112425|control|control|control (ssRNA)
RNA: GGGAGUUCUACAGUCCGACGAUCUCAACAUGAUUUAACAGAUCUAUAUGUUAAAGGAGAAAAAGAUAUGUGGAUGCUAUCAAUAGUAGCUGAAAAGCAUUUUCAGAAAUCUGUAAGUAGAGGAAAUGUAUUCAUAUGUUUCUACAACAGAGGAUUGAGCAUCA
B11: ENSG00000070961:be:win_6001|3pUTR|ENSG00000070961|bound_else_gene|NA|bound_elsewhere_windowed (ssRNA)
RNA: GGGAGUUCUACAGUCCGACGAUCCAAGACAUGCUUAGUGUGUAUUUCUCUCUUUGAGACACUGUAAUUUCUACCAGAAAUUUCCAGAGCAUUAUGUAGGUAGAAAAAAAUGCAAGCAAGCUGUUAAAGAUCUUGGAUCCCAUUCAACAGAGGAUUGAGCAUCA
B12: chr8:74853834:74853946:+|3pUTR|ENSG00000137558|unk|total|mutant (ssRNA)
RNA: B7 RNA with U50C, A51C, U79C, A80C, U83C, A84C, U101C, A102C
B13: chr12:89642165:89642281:-|CDS|ENSG00000070961|unk|total|mutant (ssRNA)
RNA: GGGAGUUCUACAGUCCGACGAUCGCCAAAAACCUUUCUUCAAUCCGUAUGGGAAGCAUUACAAGAUGUCACUUUAAUUAUAUCCGAAAUUGCAGCCACCGUAUCAUUGGGCCUUUCUUUUUAUCAGCCUCCAGAAGGGGAUAACAACAGAGGAUUGAGCAUCA
B14: chr12:123662440:123662541:+|3pUTR|ENSG00000111358|unk|FALSE|unique (ssRNA)
RNA: GGGAGUUCUACAGUCCGACGAUCAAUGGAAAUCACAAUUUUAAGUCUAGGAAAUAAAGUAUUAUAUAUACUUUCAAACAAGCUAGCAAGGCUUUUAUUAUUACUUUUUUAUUUGAAAUAUCUUAUAUAUUUGGUUAGUUCUGUCAACAGAGGAUUGAGCAUCA
B15: chr3:97755980:97756081:+|3pUTR|ENSG00000080224|unk|total|mutant (ssRNA)
RNA: B8 RNA with U49C, A50C, U59C, A60C, U79C, A80C, U83C, A84C, U131C, A132C
B16: chr8:42175503:42175666:-|3pUTR|ENSG00000104368|msi1|total|mutant (ssRNA)
RNA: B9 RNA with U41C, A42C, U83C, A84C, U89C, A90C, U104C, A105C
B17: chr3:62294137:62294238:+|3pUTR|ENSG00000144724|msi1|FALSE|unique (ssRNA)
RNA: GGGAGUUCUACAGUCCGACGAUCUGAGACCCUUUAGUUAUUCUCCAUUAAUGCUUCUUAGUUUGUAAUACCAUACCUCACAGUAGGUAGAAGAAUGAAAACUUCUGCAGGUGUGUAAUUUUGAAACUAGUCCUCUAAAAAUUCCAACAGAGGAUUGAGCAUCA

target: MSI1 full-length (mouse, UniProt Q61474 1-362); assay: nsRBNS (natural sequence RNA bind-n-seq); RBNS binding buffer (assumed for nsRBNS): 25 mM Tris pH 7.5, 150 mM KCl, 3 mM MgCl2, 0.01% Triton X-100, 500 ug/ml BSA, 20 U/ml SUPERase-In, 4 C; UNK is unkempt and MSI1 is Musashi-1; names of the RNAs are library labels; protein concentration not given here; high values mean tight binding
Sequence (Q61474 whole entry): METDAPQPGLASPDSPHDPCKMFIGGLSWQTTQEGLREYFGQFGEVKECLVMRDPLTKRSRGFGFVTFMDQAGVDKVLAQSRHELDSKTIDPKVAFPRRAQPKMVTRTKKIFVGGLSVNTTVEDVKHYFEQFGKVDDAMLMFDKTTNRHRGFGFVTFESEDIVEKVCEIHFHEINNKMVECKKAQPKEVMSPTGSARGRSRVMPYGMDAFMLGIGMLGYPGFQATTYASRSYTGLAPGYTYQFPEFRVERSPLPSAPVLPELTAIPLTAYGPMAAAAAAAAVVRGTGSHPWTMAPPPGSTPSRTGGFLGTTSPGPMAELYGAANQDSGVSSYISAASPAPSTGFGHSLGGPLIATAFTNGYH

Row | Binder | binding signal
1 | B1 | 0.384 enrichment R
2 | B2 | 0.211 enrichment R
3 | B3 | 0.864 enrichment R
4 | B4 | 1.27 enrichment R
5 | B5 | 0.957 enrichment R
6 | B6 | 37.4 enrichment R
7 | B7 | 47.1 enrichment R
8 | B8 | 19.4 enrichment R
9 | B9 | 41.9 enrichment R
10 | B10 | 1.04 enrichment R
11 | B11 | 0.464 enrichment R
12 | B12 | 1.6 enrichment R
13 | B13 | 0.453 enrichment R
14 | B14 | 12.8 enrichment R
15 | B15 | 1.21 enrichment R
16 | B16 | 0.44 enrichment R
17 | B17 | 8.1 enrichment R
